Assay results as given in PubChem BioAssay (EPA / NIEHS).
Records with an inconclusive call do not appear. Activity calls are given as the source filed them. Rule for the calls, unless noted: active = hit-call score of the fitted dose curve at least 0.9, where 1 is the maximum; inconclusive = response in the unintended direction; inactive = score below 0.9.

Legend:
[1] = TOX21_p53_BLA_p2_viability: Viability Assessment in the Tox21 HCT-116 p53 Agonism Beta-lactamase Assay, Phase 2 (AID 2283591);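 note: compound exposure lasted 16 h at 37 °C; actives lower the ATP signal meaning cytotoxicity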
Summary of the method: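 HCT-116 p53-bla cells (4000/well) rested 5 h at 37C, then received compounds in DMSO (217-fold dilution) for 16 h at 37C, 5% CO2. After the CCF4 read, CellTiter-Glo was added; ATP luminescence was read after 30 min at room temperature.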

[2] = molecular target: Cellular tumor antigen p53 (Homo sapiens) (UniProt P04637); assay: TOX21_p53_BLA_p2_ratio: Tox21 HCT-116 p53 Agonism Beta-lactamase Assay, Ratio, Phase 2 (AID 2283592)
Chain of Cellular tumor antigen p53 (Homo sapiens) (P04637 whole entry, looked up): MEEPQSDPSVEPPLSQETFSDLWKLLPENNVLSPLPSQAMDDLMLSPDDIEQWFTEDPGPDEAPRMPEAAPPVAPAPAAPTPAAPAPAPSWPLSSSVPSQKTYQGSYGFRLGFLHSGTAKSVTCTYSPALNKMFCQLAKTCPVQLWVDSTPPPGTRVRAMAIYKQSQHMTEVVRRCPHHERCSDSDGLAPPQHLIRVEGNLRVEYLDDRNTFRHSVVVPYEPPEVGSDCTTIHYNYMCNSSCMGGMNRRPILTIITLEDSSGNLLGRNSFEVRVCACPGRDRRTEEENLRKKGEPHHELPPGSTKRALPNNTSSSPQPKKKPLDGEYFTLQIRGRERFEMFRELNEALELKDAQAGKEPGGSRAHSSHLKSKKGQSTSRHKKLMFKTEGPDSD
Summary of the method: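 Human colon HCT116 cells with an inducible p53 beta-lactamase reporter are exposed to test chemicals for 16 h at 37C. Reporter induction is read as the 460/530 nm emission ratio after CCF4-AM loading, normalized to DMSO.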

[3] = molecular target: Cellular tumor antigen p53 (Homo sapiens) (UniProt P04637); assay: TOX21_p53_BLA_p3_ratio: Tox21 HCT-116 p53 Agonism Beta-lactamase Assay, Ratio, Phase 3 (AID 2283596)
Summary of the method: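 HCT116 p53-bla cells (4000/well) given compound in DMSO (217-fold dilution) after 5 h, incubated 16 h at 37C. CCF4-AM substrate 2 h at room temperature; 460/530 nm emission ratio, gain fitted against DMSO.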

[4] = molecular target: Cellular tumor antigen p53 (Homo sapiens) (UniProt P04637); assay: TOX21_p53_BLA_p5_ratio: Tox21 HCT-116 p53 Agonism Beta-lactamase Assay, Ratio, Phase 5 (AID 2283599)
Summary of the method: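 HCT-116 cells carrying a p53-inducible beta-lactamase reporter were seeded at 4000 cells/well and dosed after 5 h with compound in DMSO (217-fold dilution). After 16 h at 37C, CCF4-AM substrate was added for 2 h, and the 460/530 nm emission ratio was scored as gain-of-signal versus DMSO.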

[5] = molecular target: Cellular tumor antigen p53 (Homo sapiens) (UniProt P04637); assay: TOX21_p53_BLA_p4_ratio: Tox21 HCT-116 p53 Agonism Beta-lactamase Assay, Ratio, Phase 4 (AID 2283601)
Summary of the method: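 HCT116 cells carrying an inducible beta-lactamase reporter were plated at 4000 cells/well, rested 5 h, then exposed to compounds in DMSO (217-fold dilution) for 16 h at 37C. CCF4-AM substrate was loaded 2 h at room temperature; 460/530 nm emission ratio scored gain-of-signal versus DMSO.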

[6] = TOX21_p53_BLA_p5_viability: Viability Assessment in the Tox21 HCT-116 p53 Agonism Beta-lactamase Assay, Phase 5 (AID 2283600)
Summary of the method: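 Seeded cells (4000/well) settle 5 h before compound addition. Plates then incubate 16 h at 37C, receive FRET substrate for 2 h, and finally CellTiter-Glo, with luminescence measured after a 30 min room-temperature incubation.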

[7] = TOX21_p53_BLA_p4_viability: Viability Assessment in the Tox21 HCT-116 p53 Agonism Beta-lactamase Assay, Phase 4 (AID 2283597);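 note: hits lower the luminescence signal meaning cytotoxicity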
Summary of the method: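 Luminescent ATP readout (CellTiter-Glo, 30 min, room temperature) in the same wells as the p53 bla ratio. HCT116 cells were treated for 16 h at 37C with DMSO-dissolved compounds.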

[8] = molecular target: THRA (gene 7067) (UniProt P10827); assay: TOX21_TRA_COA_Antagonist_Followup_ratio: Tox21 Thyroid Hormone Receptor alpha Antagonism through Coactivator Recruitment Follow-Up Assay, Ratio (AID 2283953)
Chain of THRA (gene 7067) (P10827 whole entry, looked up, the tested form may be a part): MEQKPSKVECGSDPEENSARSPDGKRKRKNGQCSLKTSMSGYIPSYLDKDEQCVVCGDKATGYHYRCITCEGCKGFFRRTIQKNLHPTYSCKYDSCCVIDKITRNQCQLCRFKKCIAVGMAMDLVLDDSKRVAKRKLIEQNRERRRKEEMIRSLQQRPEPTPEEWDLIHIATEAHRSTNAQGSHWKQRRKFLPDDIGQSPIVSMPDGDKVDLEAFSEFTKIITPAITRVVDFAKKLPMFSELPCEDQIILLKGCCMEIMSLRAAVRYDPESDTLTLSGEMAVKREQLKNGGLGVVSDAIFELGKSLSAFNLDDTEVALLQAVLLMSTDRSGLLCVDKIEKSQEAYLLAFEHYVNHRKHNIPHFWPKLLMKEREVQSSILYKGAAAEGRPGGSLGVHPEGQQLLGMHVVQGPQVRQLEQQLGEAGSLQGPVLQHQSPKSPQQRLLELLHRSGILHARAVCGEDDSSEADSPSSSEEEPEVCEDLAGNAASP
Summary of the method: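 520:495 nm emission ratio (excitation 340 nm) reports fluorescein-SRC-2 peptide recruitment to GST-TRα LBD by TR-FRET with Tb anti-GST antibody. Values were normalized to DMSO (0%) and T3 control wells (100%); loss of signal indicated antagonism.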

[9] = molecular target: THRB (gene 7068) (UniProt P10828); assay: TOX21_TRB_BLA_Antagonist_Followup_ratio: Tox21 Thyroid Hormone Receptor beta Antagonism Beta-lactamase (BLA) Follow-Up Assay, Ratio (AID 2283958)
Chain of THRB (gene 7068) (P10828 whole entry, looked up, the tested form may be a part): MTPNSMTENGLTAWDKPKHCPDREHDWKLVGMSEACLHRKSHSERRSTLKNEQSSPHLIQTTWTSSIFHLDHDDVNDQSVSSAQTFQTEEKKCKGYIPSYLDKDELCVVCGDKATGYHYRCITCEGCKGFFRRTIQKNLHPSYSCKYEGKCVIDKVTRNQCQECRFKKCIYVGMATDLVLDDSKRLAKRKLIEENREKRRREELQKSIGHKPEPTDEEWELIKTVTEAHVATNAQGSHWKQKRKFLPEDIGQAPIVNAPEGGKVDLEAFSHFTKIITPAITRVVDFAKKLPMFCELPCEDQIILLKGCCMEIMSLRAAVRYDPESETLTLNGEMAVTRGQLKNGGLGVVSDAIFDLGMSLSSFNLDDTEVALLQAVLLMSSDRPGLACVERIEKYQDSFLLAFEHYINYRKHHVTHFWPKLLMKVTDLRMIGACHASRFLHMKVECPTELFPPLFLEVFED
Summary of the method: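 HEK293T TRb-bla (GAL4 DBD + hTRβ LBD), 2% cs-FBS phenol red-free DMEM, 5 h attach; cpds 11-pt triplicate, 18 h 37C; CCF4-AM 2 h RT; 460/530 ratio vs DMSO; CellTiter-Glo viability same wells.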

[10] = TOX21_TRB_BLA_Antagonist_Followup_viability: Viability Assessment in the Tox21 Thyroid Hormone Receptor beta Antagonism Beta-lactamase (BLA) Follow-Up Assay (AID 2283961)
Summary of the method: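 In the same wells as the reporter read, cell health was gauged by CellTiter-Glo ATP luminescence, with signal loss indicating reduced viability. Cells had been exposed to test compounds for 18 h.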

[11] = molecular target: THRB (gene 7068) (UniProt P10828); assay: TOX21_TRB_COA_Antagonist_Followup_ratio: Tox21 Thyroid Hormone Receptor beta Antagonism through Coactivator Recruitment Follow-Up Assay, Ratio (AID 2283967)
Summary of the method: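 Cell-free TR-FRET coactivator recruitment with GST-tagged TRβ LBD (5.0 nM) and fluorescein-labeled SRC-2 peptide (200 nM) detected by terbium anti-GST antibody (2 nM). The 520:495 nm emission ratio was normalized to DMSO (0%) and T3 (100%).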

[12] = CCTE_Harrill_HTTr_Viability_MCF7: CCTE's 6-hour Cell Viability Assessment for the High-Throughput Transcriptomics (HTTr) Platform, in MCF-7 cells cultured in DMEM + 10% fetal bovine serum, Harrill Lab (AID 2284010; active = hit-call score of the fitted dose curve at least 0.9, where 1 is the maximum; inactive = score below 0.9)
Summary of the method: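 Cells were dosed with chemicals in an eight-point dilution series, imaged 6 hours later for propidium iodide uptake, and the endpoint was analyzed by bidirectional fitting against DMSO as negative control.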

[13] = CCTE_Harrill_HTTr_Apoptosis_MCF7: CCTE's 6-hour Apoptosis Assessment for the High-Throughput Transcriptomics (HTTr) Platform, in MCF-7 cells cultured in DMEM + 10% fetal bovine serum, Harrill Lab (AID 2284011; active = hit-call score of the fitted dose curve at least 0.9, where 1 is the maximum; inactive = score below 0.9)
Summary of the method: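 Apoptosis in MCF-7 cells grown in DMEM with 10% fetal bovine serum was scored after a six hour exposure by high content imaging of caspase-3/7 activation (CellEvent Caspase 3/7 Green), with DMSO serving as negative control and baseline.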

[14] = CCTE_Harrill_HTTr_CellCount_MCF7: CCTE's Cell Proliferation Assessment for the High-Throughput Transcriptomics (HTTr) Platform, Harrill Lab (AID 2284012);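 note: count of Hoechst-stained nuclei per well by high-content imaging in MCF-7 cells; cells exposed to compound for six hours; intended direction is loss of nuclei count meaning fewer cells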
Summary of the method: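 Chemicals in eight-point dilution series are added to MCF-7 cells for six hours, nuclei are stained with Hoechst and imaged, and per-well nuclei counts are fitted in both directions relative to DMSO controls.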

Measured: outcome

CC12CCC(C1)C(C)(C)C2=O (configuration not stated)
inactive: [1] | [2] | [3] | [4] | [5]

CCC(C)O (configuration not stated)
inactive: [1] | [2] | [3] | [6]

FC(F)(F)C(F)(F)C(F)(F)C(F)(F)C(F)(F)F
inactive: [1] | [2] | [3] | [4] | [5]

CC(=O)N[C@@H]([C@@H](O)[C@H](O)[C@H](O)CO)[C@@H](O)CC(=O)C(=O)O
inactive: [1] | [2] | [3] | [4] | [5]

CC[C@@H](C)[C@@H](N)C(=O)O
inactive: [1] | [2] | [7] | [4]

CO[C@H]1O[C@H](CO)[C@@H](O)[C@H](O)[C@H]1O
inactive: [1] | [2] | [7]

CC[C@H]1NC(=O)[C@@H](NC(=O)c2ncccc2O)[C@@H](C)OC(=O)[C@H](c2ccccc2)NC(=O)[C@@H]2CC(=O)CCN2C(=O)[C@H](Cc2ccccc2)N(C)C(=O)[C@@H]2CCCN2C1=O
inactive: [1] | [2] | [7] | [4] | [6]

CCN1CCC[C@H]1CNC(=O)c1c(O)c(Cl)cc(Cl)c1OC
inactive: [1] | [2] | [7] | [4] | [6]

CN[C@H](CC(C)C)C(=O)N[C@H]1C(=O)N[C@@H](CC(N)=O)C(=O)N[C@H]2C(=O)N[C@H]3C(=O)N[C@H](C(=O)N[C@H](C(=O)O)c4cc(O)cc(O)c4-c4cc3ccc4O)[C@H](O)c3ccc(c(Cl)c3)Oc3cc2cc(c3O[C@@H]2O[C@H](CO)[C@@H](O)[C@H](O)[C@H]2O[C@H]2C[C@](C)(N)[C@H](O)[C@H](C)O2)Oc2ccc(cc2Cl)[C@H]1O
inactive: [1] | [2] | [3] | [6] | [5]

CCOC(=O)O[C@]1(C(=O)OCCl)CC[C@H]2[C@@H]3CCC4=CC(=O)C=C[C@]4(C)[C@H]3[C@@H](O)C[C@@]21C
inactive: [1] | [2] | [3] | [5]

NS(=O)(=O)c1ccccc1OC(F)(F)F
inactive: [1] | [2] | [3] | [6] | [5]

Cc1nc(-c2ccc(OCC(C)C)c(C#N)c2)sc1C(=O)O
not listed: [4] | [5] | [6] | [7]
inactive: all other assays above

Cc1cc(C)cc(OCC2CNC(=O)O2)c1 (configuration not stated)
inactive: [1] | [2] | [3] | [5]

O=C(NCC(O)CO)c1c(I)c(C(=O)NCC(O)CO)c(I)c(N(CCO)C(=O)CO)c1I (configuration not stated)
inactive: [1] | [2] | [3] | [6] | [5]

CCCC(C)C(=O)O (configuration not stated)
inactive: [1] | [2] | [7] | [4] | [6]

CCC1OCC(COc2ccc(Oc3ccccc3)cc2)O1 (configuration not stated)
inactive: [1] | [2] | [3] | [6] | [5]

COc1ccc(C)cc1
inactive: [1] | [2] | [3] | [6] | [5]

O=C(CCCN1CCN2CCCC2C1)c1ccc(F)cc1 (configuration not stated)
inactive: [1] | [2] | [7]

N[C@@H](C(=O)N[C@@H]1C(=O)N2C(C(=O)O)=C(Cl)CS[C@H]12)c1ccccc1
inactive: [1] | [2] | [3] | [6] | [5]

CC(C(=O)O)c1ccc(C(=O)c2ccccc2)s1 (configuration not stated)
inactive: [1] | [2] | [7] | [4] | [6] | [5]

COc1cccc(OC)c1C(=O)N[C@@H]1C(=O)N2[C@@H]1SC(C)(C)[C@@H]2C(=O)O
inactive: [1] | [2] | [3] | [6] | [5]

NCC[C@H](O)C(=O)N[C@@H]1C[C@H](N)[C@@H](O[C@H]2O[C@H](CN)CC[C@H]2N)[C@H](O)[C@H]1O[C@H]1O[C@H](CO)[C@@H](O)[C@H](N)[C@H]1O
inactive: [1] | [2] | [3] | [5]

O=[N+]([O-])c1cccc(S(=O)(=O)NCCNS(=O)(=O)c2cccc([N+](=O)[O-])c2)c1
inactive: [1] | [2] | [3] | [6] | [5]

CC(=O)Nc1ccc(C(=O)O)cc1
inactive: [1] | [2] | [3] | [6] | [5]

Cc1cc(C)c(NC(=O)C[C@H](CC(=O)O)c2cccc3ccccc23)c(C(=O)N2CCC3(CCCC3)CC2)c1
inactive: [1] | [2] | [3] | [5]

O=C(O)c1ccc[n+]([O-])c1
inactive: [1] | [2] | [3] | [5]

CCCCOC(=O)c1ccccc1C(=O)OCC(CC)CCCC (configuration not stated)
inactive: [1] | [2] | [7]

Cc1cn([C@H]2C[C@H](F)[C@@H](CO)O2)c(=O)[nH]c1=O
inactive: [1] | [2] | [3] | [6] | [5]

Cc1ccccc1N1CCN(CCc2nnc3n2CCCC3)CC1
inactive: [1] | [2] | [3] | [6] | [5]

CN1CCC(CN2c3ccccc3Sc3ccccc32)C1 (configuration not stated)
inactive: [1] | [2] | [7] | [4]

c1ccc(CCNc2nc(-c3ccccc3)cs2)cc1
inactive: [1] | [2] | [7] | [4] | [6]

O=c1[nH]cnc2[nH]cc(CN3CCCCC3)c12
inactive: [1] | [2] | [7] | [4] | [6]

CO/N=C(\C(=O)N[C@@H]1C(=O)N2C(C(=O)[O-])=C(C[n+]3cccc4c3CCC4)CS[C@H]12)c1csc(N)n1
inactive: [1] | [2] | [3] | [6] | [5]
